Measurements as given in PubChem BioAssay.
The source made the active and inactive calls.

Experiments:
[1] = optical density shifts of acrAB sulA E. coli – strain DRC41, OD650, 48 h, E. coli filamentation inducer project, primary screen (AID 1152); conditions: higher = more signal, called active from +8 up or from −8 down;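 note: E. coli MC1000 strain DRC41 lacking acrAB efflux pump and sulA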
[2] = probe aLefty1 binding on compound microarray – biochemical, small-molecule microarray, 635/667 nm fluorescence, primary screen (AID 1153); conditions: higher = more signal;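 note: score merges spot fluorescence with signal-to-noise ratio from the scanned slide images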
[3] = plasmodial surface anion channel blockers, osmotic lysis – cell-based, P. falciparum Indochina, OD700, 1 h, primary screen (AID 1154); conditions: P. falciparum Indochina infected RBC osmotic lysis, higher = more signal, called active from +8 up or from −8 down
[4] = plasmodial surface anion channel blockers, osmotic lysis – cell-based, P. falciparum Indochina, OD700, 2 h, primary screen (AID 1155);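 note: lysis reports solute entry through the parasite surface anion channel PSAC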; conditions: P. falciparum Indochina infected erythrocytes, higher = more signal, called active from +8 up or from −8 down
[5] = changes in parasitized red cell lysis, either direction – P. falciparum Indochina, OD700, 3 h, PSAC antagonist project, primary screen (AID 1156); conditions: P. falciparum-infected erythrocytes, osmotic lysis, higher = more signal, called active from +8 up or from −8 down
[6] = plasmodial surface anion channel blockers, osmotic lysis – cell-based, P. falciparum Indochina, OD700, 18 h, primary screen (AID 1157); conditions: P. falciparum Indochina infected erythrocytes, osmotic lysis OD700, 18 h; higher = more signal, called active from +8 up or from −8 down
[7] = S6 kinase pathway phospho-S6 level changes – cell-based, A549, cytoblot, luminescence, serum-stimulated, primary screen (AID 1158); conditions: 5 h, higher = more signal;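 note: serum-stimulated A549 lung adenocarcinoma cells; signal is phosphorylated S6 detected by cytoblot immunostaining with HRP secondary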
[8] = target: NADPH oxidase 2 (Homo sapiens) (UniProt P04839); assay: compounds shifting NOX2 Amplex Red fluorescence – cell-based, HEK293-NOX2, PMA-stimulated, NOX inhibitor project, primary screen (AID 1159); conditions: 45 min, higher = more signal, called active from +8 up or from −8 down; note: test concentration not given here
Chain of NADPH oxidase 2 (Homo sapiens) (P04839 whole entry, looked up): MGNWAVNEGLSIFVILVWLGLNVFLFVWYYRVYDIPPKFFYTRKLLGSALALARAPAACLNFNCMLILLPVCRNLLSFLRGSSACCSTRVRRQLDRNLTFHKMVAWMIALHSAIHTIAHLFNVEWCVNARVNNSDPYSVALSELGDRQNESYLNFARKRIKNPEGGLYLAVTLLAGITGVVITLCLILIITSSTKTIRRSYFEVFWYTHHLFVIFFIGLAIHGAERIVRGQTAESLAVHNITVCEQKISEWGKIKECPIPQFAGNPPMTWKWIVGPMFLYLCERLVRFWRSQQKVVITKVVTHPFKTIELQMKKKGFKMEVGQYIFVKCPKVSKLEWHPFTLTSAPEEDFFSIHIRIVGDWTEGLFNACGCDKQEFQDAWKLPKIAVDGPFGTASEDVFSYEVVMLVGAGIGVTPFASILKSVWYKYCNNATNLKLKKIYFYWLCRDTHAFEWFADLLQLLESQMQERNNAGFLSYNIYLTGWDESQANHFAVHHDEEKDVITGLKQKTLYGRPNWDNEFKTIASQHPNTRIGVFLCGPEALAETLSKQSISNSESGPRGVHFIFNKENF

[9] = target: NADPH oxidase 4 (Homo sapiens) (UniProt Q9NPH5); assay: compounds shifting NOX4 Amplex Red fluorescence – cell-based, HEK293-NOX4, tetracycline-induced, NOX inhibitor project, primary screen (AID 1160); conditions: HEK293-NOX4, Amplex Red H2O2 fluorescence, 45 min; higher = more signal, called active from +8 up or from −8 down
Chain of NADPH oxidase 4 (Homo sapiens) (Q9NPH5 whole entry, looked up): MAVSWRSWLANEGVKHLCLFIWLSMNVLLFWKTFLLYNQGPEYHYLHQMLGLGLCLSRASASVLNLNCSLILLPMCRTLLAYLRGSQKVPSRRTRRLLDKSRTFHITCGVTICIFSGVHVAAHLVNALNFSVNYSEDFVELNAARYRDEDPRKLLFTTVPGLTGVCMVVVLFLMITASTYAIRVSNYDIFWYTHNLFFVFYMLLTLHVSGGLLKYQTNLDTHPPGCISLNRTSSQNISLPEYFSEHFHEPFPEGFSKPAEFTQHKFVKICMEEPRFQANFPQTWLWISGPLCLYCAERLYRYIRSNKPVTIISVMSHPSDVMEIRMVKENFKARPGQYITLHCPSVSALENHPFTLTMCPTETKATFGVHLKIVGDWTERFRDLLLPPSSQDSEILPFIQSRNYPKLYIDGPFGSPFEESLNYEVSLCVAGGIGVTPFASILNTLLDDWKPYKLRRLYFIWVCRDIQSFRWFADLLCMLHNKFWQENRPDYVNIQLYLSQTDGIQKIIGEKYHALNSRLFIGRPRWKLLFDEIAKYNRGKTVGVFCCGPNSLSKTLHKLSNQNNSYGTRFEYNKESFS

[10] = target: NADPH oxidase 5 (Homo sapiens) (UniProt Q96PH1); assay: compounds shifting NOX5 Amplex Red fluorescence – cell-based, HEK293-NOX5, NOX inhibitor project, primary screen (AID 1161); conditions: HEK293-NOX5, ionomycin, 45 min, higher = more signal
Chain of NADPH oxidase 5 (Homo sapiens) (Q96PH1 whole entry, looked up): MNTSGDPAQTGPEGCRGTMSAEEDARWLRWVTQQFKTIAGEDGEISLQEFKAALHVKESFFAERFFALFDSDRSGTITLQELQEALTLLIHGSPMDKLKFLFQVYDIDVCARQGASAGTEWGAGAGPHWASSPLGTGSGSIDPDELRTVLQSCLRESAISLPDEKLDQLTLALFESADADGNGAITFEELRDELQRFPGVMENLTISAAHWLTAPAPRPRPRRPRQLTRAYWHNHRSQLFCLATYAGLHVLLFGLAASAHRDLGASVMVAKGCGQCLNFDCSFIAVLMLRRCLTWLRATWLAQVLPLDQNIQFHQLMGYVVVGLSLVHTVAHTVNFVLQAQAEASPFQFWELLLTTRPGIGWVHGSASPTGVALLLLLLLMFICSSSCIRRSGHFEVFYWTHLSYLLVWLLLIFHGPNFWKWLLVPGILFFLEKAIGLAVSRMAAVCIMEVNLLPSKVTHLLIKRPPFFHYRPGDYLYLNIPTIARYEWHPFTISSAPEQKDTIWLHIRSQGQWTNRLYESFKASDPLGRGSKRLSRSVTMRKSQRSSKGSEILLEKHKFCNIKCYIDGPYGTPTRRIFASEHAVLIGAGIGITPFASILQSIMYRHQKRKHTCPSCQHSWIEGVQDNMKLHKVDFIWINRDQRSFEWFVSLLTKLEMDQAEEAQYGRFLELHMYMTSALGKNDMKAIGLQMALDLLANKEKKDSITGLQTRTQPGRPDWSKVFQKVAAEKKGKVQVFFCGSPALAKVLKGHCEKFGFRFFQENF

Row | Compound | z-score [1] | composite z-score [2] | z-score [3] | z-score [4] | z-score [5] | z-score [6] | z-score [7] | z-score [8] | z-score [9] | z-score [10]
1 | CC(CO)N1C(=O)[C@@H]2C3C(=O)OCCC/C=C\[C@H]3OC23C=CCN(c2ccc4ccccc4c2)C(=O)[C@@H]13 (stereo not given in full) | 0.453 (inactive) | -0.147 | 1.07 (inactive) | 0.0843 (inactive) | 1.87 (inactive) | 0.011 (inactive) | -0.13 | 1.03 (inactive) | -0.0122 (inactive) | 1.97
2 | COc1ccc(CCNC(=O)[C@@H]2c3ccccc3C(=O)N(C3Cc4ccccc4C3)[C@H]2c2ccc(CO)cc2)cc1 | -0.483 (inactive) | -0.0544 | 6.43 (inactive) | 0.65 (inactive) | 0.474 (inactive) | 0.183 (inactive) | -0.484 | -3.31 (inactive) | -0.185 (inactive) | -3.47
3 | COc1ccc([Si](C)(C)[C@H]2[C@H](CCO)O[C@@]3(C(=O)N(Cc4ccc(N5C(=O)COc6ccccc65)cc4)c4ccccc43)[C@@H]2C)cc1 | -0.609 (inactive) | -0.0094 | 5 (inactive) | 2.39 (inactive) | -0.645 (inactive) | 1.41 (inactive) | 0.328 | -0.916 (inactive) | 1.3 (inactive) | 2
4 | CC(C)OC(=O)C=C1C[C@@H](c2ccccc2C(F)(F)F)O[C@@H](c2ccccc2C(F)(F)F)O1 | -0.66 (inactive) | -0.0011 | 1.66 (inactive) | 1.55 (inactive) | 0.632 (inactive) | 0.659 (inactive) | -0.491 | 0.441 (inactive) | -0.64 (inactive) | -0.774
5 | CN1C(=O)C2C=CC(C(O)Cc3ccccc3)N(Nc3ccccc3)C2C1=O (stereo not given) | -1.55 (inactive) | -0.0501 | 1.15 (inactive) | 0.872 (inactive) | 0.215 (inactive) | 0.9 (inactive) | -0.709 | -1.57 (inactive) | -4.77 (inactive) | -3.59
6 | COCCOC(=O)N1C(=O)[C@@]2(c3ccccc31)[C@H](c1ccc(O)cc1)N1[C@H](c3ccccc3)[C@H](c3ccccc3)OC(=O)[C@H]1[C@@H]2C(=O)NC[C@H](O)c1ccccc1 | 0.0221 (inactive) | 0.132 | 1.06 (inactive) | 0.664 (inactive) | 0.515 (inactive) | 0.563 (inactive) | 0.104 | 0.873 (inactive) | 0.0245 (inactive) | 0.604
7 | COc1ccc(NN2C(C(O)c3ccc([N+](=O)[O-])cc3)C=CC3C(=O)N(C4CCCCC4)C(=O)C32)cc1 (stereo not given) | -0.256 (inactive) | 0.3 | 7.78 (inactive) | 1.11 (inactive) | -0.187 (inactive) | 0.708 (inactive) | -0.126 | -1.03 (inactive) | -2.3 (inactive) | -0.48
8 | C=C(CCCC)C(=O)CC[C@H](OC(C)=O)c1cccc(OCCO)c1 | 0.648 (inactive) | -0.263 | 5.27 (inactive) | -1.77 (inactive) | 1.57 (inactive) | -1.85 (inactive) | 0.73 | -1.94 (inactive) | -0.766 (inactive) | -2.8
9 | C=CCC(OC(C)=O)[C@@H]1[C@@H](N(Cc2ccc(-c3ccccc3)cc2)C(=O)Cc2ccc(F)cc2)c2cc(OCCCO)ccc2N1C(=O)c1ccc(-c2ccccc2)cc1 (stereo not given in full) | 2.08 (inactive) | -0.0193 | 0.66 (inactive) | -0.221 (inactive) | -0.567 (inactive) | -0.154 (inactive) | 1.26 | -1.49 (inactive) | 0.414 (inactive) | 0.263
10 | CC(=O)N1Cc2ccccc2C[C@@]2(COC(c3ccc(OCCCO)cc3)=N2)C1=O | 2.48 (inactive) | 0.611 | 28.1 (active) | 13.4 (active) | 2.79 (inactive) | 1.7 (inactive) | 2.28 | -1 (inactive) | 1.74 (inactive) | -1.24
11 | CC(C)(C)C(=O)N[C@@H](c1ccc(Cl)cc1)[C@]1(C)C[C@H]1C1CCCCC1 | -0.913 (inactive) | 1.06 | 0.671 (inactive) | 0.418 (inactive) | 0.0711 (inactive) | 0.887 (inactive) | -0.191 | -0.0125 (inactive) | -1.05 (inactive) | -0.0713
12 | COCCOC(=O)N1C(=O)[C@@]2(c3cc(C#Cc4ccc(OC)cc4)ccc31)[C@H](C(N)=O)[C@H]1C(=O)O[C@H](c3ccccc3)[C@H](c3ccccc3)N1[C@@H]2c1ccccc1OCCO | -0.289 (inactive) | 0.358 | 4.42 (inactive) | 2.55 (inactive) | -0.499 (inactive) | 1.59 (inactive) | -0.413 | 2.38 (inactive) | 1.1 (inactive) | 1.44
13 | O=C1O[C@H](c2ccccc2)[C@H](c2ccccc2)N2[C@H]1[C@@H](C(=O)O)[C@]1(C(=O)Nc3ccc(C#CC4=CCCCC4)cc31)[C@H]2c1ccccc1OCCO | -0.611 (inactive) | 1.44 | -1.84 (inactive) | -1.36 (inactive) | -14.6 (active) | -1.92 (inactive) | 0.296 | 2.51 (inactive) | -1.94 (inactive) | -1.08
14 | O=C1O[C@@H](c2ccccc2)[C@@H](c2ccccc2)N2[C@@H](c3ccccc3OCCO)[C@]3(C(=O)Nc4ccc(C#CC5=CCCCC5)cc43)[C@@H](C(=O)Nc3nc4ccccc4s3)[C@H]12 | 0.36 (inactive) | 0.293 | 1.83 (inactive) | 1.9 (inactive) | 1.37 (inactive) | 1.83 (inactive) | 0.653 | 1.78 (inactive) | 0.387 (inactive) | 1.59
15 | CN1C(=O)C2C=CC(C(O)c3cc(C(F)(F)F)cc(C(F)(F)F)c3)N(N3CCCCC3)C2C1=O (stereo not given) | -0.78 (inactive) | 0.349 | 1.2 (inactive) | 0.968 (inactive) | 0.859 (inactive) | 0.999 (inactive) | -1.08 | 0.00363 (inactive) | -0.651 (inactive) | 1.01
16 | CCOC(=O)C[C@H]1[C@H](OC(=O)Cc2ccc3c(c2)OCO3)[C@@H](NC(=O)c2ccc(-c3ccccc3)cc2)c2cc(OCCCO)ccc2N1C(=O)Cc1ccc(OC)cc1 | 2.84 (inactive) | 0.123 | 25.4 (active) | 11.2 (active) | -0.67 (inactive) | 0.464 (inactive) | 1.74 | -1.35 (inactive) | 1.26 (inactive) | 2.24
17 | CCCCN1CC=CC23O[C@@H]4/C=C\CCC(C)OC(=O)C4[C@H]2C(=O)N(CCCCCO)[C@@H]3C1=O (stereo not given in full) | 0.119 (inactive) | -0.147 | 1.03 (inactive) | -0.0101 (inactive) | -0.0712 (inactive) | 0.406 (inactive) | 0.002 | 0.395 (inactive) | -0.022 (inactive) | 1.21
18 | CC(C)c1ccc(NN2C(C(O)C(c3ccccc3)c3ccccc3)C=CC3C(=O)N(c4ccccc4)C(=O)C32)cc1 (stereo not given) | -1.98 (inactive) | 0.497 | 0.363 (inactive) | 1.32 (inactive) | 0.771 (inactive) | 0.948 (inactive) | -0.582 | -1 (inactive) | -4.56 (inactive) | -4.98
